Rows were chosen to be rich in hits. Some 18% of all compounds tested hit in one or more screens of this group.
KAT2A inh: qHTS Assay for Inhibitors of GCN5L2. GCN5L2 HAT assay, ThioGlo1 CoA-SH fluorescence. Potency, µM (series often up to 58.9 µM), for the others: top-dose activity change, negative = inhibition, hits mostly inhibitors. Histone acetyltransferase KAT2A (Homo sapiens), Q92830. 0.21% of 390,000 active
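Enzyme at 20nM final was mixed with library compounds for 15 min at room temperature. Peptide H3(1-25) at 75uM, acetyl-CoA at 70uM and ThioGlo1 at 50uM were then added. Plates were read immediately and after 20 min (Ex340nm/Em540nm).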
TDP1 block: qHTS Assay for Inhibitors of Tyrosyl-DNA Phosphodiesterase (TDP1). Tyrosyl-DNA phosphodiesterase 1 (Homo sapiens), Q9NUW8. recombinant TDP1, AlphaScreen DNA substrate cleavage. Potency, µM (doses to about 130 µM), for the others: at the highest dose activity change, negative = inhibition, usual class: inhibitors. 0.28% of 350,000 active. AID 485290, 2010; also: nearly all actives have a fitted effect of over 40% in size
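Compounds were preincubated with Tdp1 (1 nM final) for 15 min at room temperature before substrate (15 nM final) started a 5 min reaction; beads (10 ug/ml final) were then added for 10 min before AlphaScreen detection.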
VDR inh: Inhibitors of the vitamin D receptor (VDR): qHTS; AID 504847, 2011; VDR-SRC2-3 peptide fluorescence polarization, 2 h; 0.93% of 400,000 active; Potency, µM, without a hit: max response, negative = inhibition, usual class: inhibitors
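VDR–SRC2-3 interaction, FP format. Cmpds 23 nl via pintool, brief spin, 2 h ambient incubation.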
PLK1 PBD block: qHTS for Inhibitors of PLK1-PDB (polo-like kinase 1 - polo-box domain): Primary Screen; Plk1 PBD binding of FITC phosphopeptide, fluorescence polarization; Potency, µM, for inactives: max response, negative = inhibition, actives largely listed as inhibitors; 2.8% of 360,000 active; Serine/threonine-protein kinase PLK1 (Homo sapiens), P53350; also: series mostly up to about 57 µM; nearly all actives have a fitted effect of over 65% in size
Target sequence (P53350 whole entry, looked up, the tested form may be a part): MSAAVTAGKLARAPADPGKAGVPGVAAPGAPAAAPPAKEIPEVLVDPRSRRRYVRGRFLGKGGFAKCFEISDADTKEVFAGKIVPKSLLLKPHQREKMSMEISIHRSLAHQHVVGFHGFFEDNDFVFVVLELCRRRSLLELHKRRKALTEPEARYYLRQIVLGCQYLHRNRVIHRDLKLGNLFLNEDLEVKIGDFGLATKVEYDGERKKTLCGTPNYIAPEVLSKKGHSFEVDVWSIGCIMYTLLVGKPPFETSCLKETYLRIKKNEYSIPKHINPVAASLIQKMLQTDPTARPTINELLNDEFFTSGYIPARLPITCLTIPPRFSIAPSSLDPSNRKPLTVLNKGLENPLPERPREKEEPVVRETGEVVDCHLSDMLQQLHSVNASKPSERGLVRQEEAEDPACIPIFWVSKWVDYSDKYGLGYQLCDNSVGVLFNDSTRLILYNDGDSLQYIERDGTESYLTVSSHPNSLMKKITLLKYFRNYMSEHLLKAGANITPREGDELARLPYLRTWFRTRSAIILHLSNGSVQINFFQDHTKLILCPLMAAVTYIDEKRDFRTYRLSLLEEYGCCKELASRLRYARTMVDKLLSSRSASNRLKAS
TDP1 cell noCPT: qHTS for Inhibitors of human tyrosyl-DNA phosphodiesterase 1 (TDP1): qHTS in cells in absence of CPT; DT40 Tdp1-/- hTDP1 cells, no CPT, ATP luminescence, 48 h; Potency, µM (top dose mostly 46.2 µM), without a hit: at the top dose activity change, negative = growth inhibition, actives largely listed as inhibitors; 15% of 420,000 active; AID 686978, 2013; also: nearly all actives have a fitted effect of over 55% in size
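A cellular qHTS used chicken DT40 cells lacking endogenous Tdp1 but carrying stably transfected human TDP1. Compounds were applied without camptothecin, and cell growth kinetics were judged by ATP-dependent luminescence after ≥48 hr.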
DT40 TDP1 CPT: qHTS for Inhibitors of human tyrosyl-DNA phosphodiesterase 1 (TDP1): qHTS in cells in presence of CPT | AID 686979, 2013 | chicken DT40 Tdp1-/-;hTDP1 cells + 20 nM CPT, ATP luminescence, 48 h | Potency, µM (top dose mostly 46.2 µM), inactives show at the top dose activity change, negative = growth inhibition, most hits filed as inhibitors | 12% of 420,000 active; also: nearly all actives have a fitted effect of over 55% in size
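Chicken DT40 Tdp1-/- cells complemented with human TDP1, 400 cells/well, exposed to compounds plus 20 nM camptothecin for at least 48 h at 37 C; viability read as ATP content by CellTiter-Glo luminescence.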
* hit, by the source's call; [ ] = remark or other dose. Calls follow the shape of the dose curve; as a rule, active = well fitted curve in the direction sought with a large enough effect; inconclusive = small, poorly fitted or top-dose-only effect, or another doubt; inactive = no such curve, though single readings can be large; an effect the other way counts as inactive or inconclusive. % is scaled to controls: 0 for no effect and ±100 for the full control effect; potency is read from the fitted curve at half-maximal effect.

What do the screens show for `Cc1ccc2nc(Cl)c(CNCc3ccccc3)cc2c1`?
KAT2A inh: 1%; TDP1 block: -6%; VDR inh: -21%; PLK1 PBD block: 24µM*; TDP1 cell noCPT: inconclusive; DT40 TDP1 CPT: inconclusive

What do the screens show for `COc1ccccc1C(=O)Nc1ccc2oc(-c3cccc4c(Br)cccc34)nc2c1`?
KAT2A inh: -5%; TDP1 block: -15%[12.3 µM]; VDR inh: -16%; TDP1 cell noCPT: inconclusive; DT40 TDP1 CPT: inconclusive

How did Cc1ccccc1NC(=O)c1ccccc1O do in these assays?
KAT2A inh: -2%; TDP1 block: 2%; VDR inh: 8%; PLK1 PBD block: -12%; TDP1 cell noCPT: inconclusive; DT40 TDP1 CPT: -20%

Results for COc1ccc(N/C=C(\C#N)c2nc3ccccc3n2C)c(OC)c1 ?
KAT2A inh: -6%; TDP1 block: 4%; VDR inh: 2%; PLK1 PBD block: -5%; TDP1 cell noCPT: 23µM*; DT40 TDP1 CPT: inconclusive

What do the screens show for `COc1ccc(C(CNC(=O)c2oc3cc(Br)ccc3c2C)N2CCCCC2)cc1` (stereo not given)?
KAT2A inh: -5%; TDP1 block: 6%; VDR inh: -6%; PLK1 PBD block: 6%; TDP1 cell noCPT: 23µM*; DT40 TDP1 CPT: 16µM*

What do the screens show for `O=C(CSc1nc2c(cnn2-c2ccccc2)c(=O)[nH]1)N1CCOCC1`?
KAT2A inh: -2%; TDP1 block: 6%; VDR inh: -2%; PLK1 PBD block: 13µM*; TDP1 cell noCPT: inconclusive; DT40 TDP1 CPT: inconclusive

What do the screens show for `Cc1ccc(S(=O)(=O)c2nnn3c2nc(N2CCCC2)c2sccc23)cc1C`?
KAT2A inh: -11%; TDP1 block: -8%; VDR inh: -4%; TDP1 cell noCPT: -19%; DT40 TDP1 CPT: 3%

Results for Nc1nc(NCc2ccco2)nc(N2CCCCCC2)c1[N+](=O)[O-] ?
KAT2A inh: -1%; TDP1 block: 11%; VDR inh: -9%; PLK1 PBD block: 2%; TDP1 cell noCPT: 16µM*; DT40 TDP1 CPT: 21µM*

Results for O=C(OCCN1C(=O)c2ccccc2C1=O)c1cc(S(=O)(=O)N2CCOCC2)ccc1Cl ?
KAT2A inh: -16%; TDP1 block: 7%; VDR inh: 2%; PLK1 PBD block: 1%; TDP1 cell noCPT: 3%; DT40 TDP1 CPT: 9%

Results for Cc1ccc2nc(NCc3ccccc3Cl)c3nnnn3c2c1 ?
KAT2A inh: -5%; TDP1 block: 5%; VDR inh: -8%; TDP1 cell noCPT: 10µM*; DT40 TDP1 CPT: inconclusive

How did Cc1c(-c2ccccc2)n(-c2ccc(Cl)cc2)c2nc3c(c(=O)n(C)c(=O)n3C)n12 do in these assays?
KAT2A inh: -1%; TDP1 block: 5%; VDR inh: 11%; TDP1 cell noCPT: -6%; DT40 TDP1 CPT: 2%

How did COC(=O)[C@@H]1C[C@@H]2CC[C@@H](O)C[C@@H]2N1Cc1ccc(-c2ccccc2)cc1 do in these assays?
TDP1 block: 5%

Results for COc1ccc2[nH]c3c(c2c1)CCN1C(=O)C(CC(=O)NCc2ccc(OC)c(OC)c2)C[C@H](C(=O)N2CCOCC2)[C@@]31CCC1CCCC1 (stereo not given in full) ?
KAT2A inh: -5%; TDP1 block: 0%[56.1 µM]; VDR inh: inconclusive; PLK1 PBD block: 19µM*; TDP1 cell noCPT: inconclusive; DT40 TDP1 CPT: inconclusive

What do the screens show for `CCCCCCC(=O)N1C/C=C\C(c2ccc(OC)cc2)N(Cc2ccc(F)cc2)C(=O)[C@H]1Cc1ccccc1` (stereo not given in full)?
KAT2A inh: -20%; TDP1 block: 2%; VDR inh: -7%; PLK1 PBD block: -7%; TDP1 cell noCPT: 18µM*; DT40 TDP1 CPT: 18µM*

What do the screens show for `Cc1noc2ncnc(N3CCN(c4cccc(C(F)(F)F)c4)CC3)c12`?
KAT2A inh: -21%; TDP1 block: -1%; VDR inh: -3%; TDP1 cell noCPT: 8.2µM*; DT40 TDP1 CPT: 12µM*

What do the screens show for `CNc1nc(-c2ccccc2)c(-c2ccccc2)s1`?
VDR inh: -1%; TDP1 cell noCPT: inconclusive; DT40 TDP1 CPT: inconclusive

What do the screens show for `COC(=O)Cc1ccc(NC(=S)N2CCN(c3ccc(F)cc3)CC2)cc1`?
KAT2A inh: 30%; TDP1 block: 3%; VDR inh: -7%; PLK1 PBD block: -2%; TDP1 cell noCPT: 5.2µM*; DT40 TDP1 CPT: 12µM*

What do the screens show for `COc1ccc(S(=O)(=O)N(CCc2ccccc2)CC(=O)NCc2ccc(C)cc2)cc1`?
KAT2A inh: -3%; TDP1 block: -4%[12.3 µM]; VDR inh: -13%; TDP1 cell noCPT: 21µM*; DT40 TDP1 CPT: inconclusive

What do the screens show for `N#CNc1nc(O)cc(=O)[nH]1`?
KAT2A inh: 1%; TDP1 block: -3%; VDR inh: 3%; PLK1 PBD block: -11%; TDP1 cell noCPT: -9%; DT40 TDP1 CPT: -1%

What do the screens show for `O=c1oc2cc(Oc3c([N+](=O)[O-])cc(C(F)(F)F)cc3[N+](=O)[O-])ccc2c2c1CCCC2`?
KAT2A inh: -24%; TDP1 block: 3%; VDR inh: inconclusive; PLK1 PBD block: inconclusive; TDP1 cell noCPT: 13µM*; DT40 TDP1 CPT: 8.2µM*

What do the screens show for `C[C@@H]1CN([C@@H](C)CO)C(=O)c2cc(NS(C)(=O)=O)ccc2O[C@@H](C)CCCCO[C@H]1CN(C)Cc1ccc2c(c1)OCO2`?
PLK1 PBD block: -14%; TDP1 cell noCPT: inconclusive; DT40 TDP1 CPT: -7%

Results for COc1cc(NC(=O)Cn2cc(C(=O)c3ccc(F)cc3)c(=O)c3ccc(C)nc32)cc(OC)c1 ?
KAT2A inh: -6%; TDP1 block: 1%; VDR inh: 8%; TDP1 cell noCPT: -25%; DT40 TDP1 CPT: inconclusive

How did COc1cc2c(cc1OC)C(c1ccccc1)N(C(=O)c1ccco1)CC2 (stereo not given) do in these assays?
KAT2A inh: -5%; TDP1 block: -8%; VDR inh: -16%; PLK1 PBD block: -6%; TDP1 cell noCPT: 21µM*; DT40 TDP1 CPT: 21µM*

What do the screens show for `OC(c1ccc2c(c1)CN(Cc1cccn1-c1ncccn1)CCO2)C1CCCCC1` (stereo not given)?
TDP1 cell noCPT: -23%; DT40 TDP1 CPT: 7%

What do the screens show for `COc1ccc(CCNC(=O)c2ccc3c(c2)N(Cc2ccccc2)C(=O)c2ccccc2S3=O)cc1OC` (stereo not given)?
KAT2A inh: -6%; TDP1 block: 6%; VDR inh: -11%; TDP1 cell noCPT: 12µM*; DT40 TDP1 CPT: 16µM*
